# Measured values taken from PubChem BioAssay AID1259245 (Vanderbilt High Throughput Screening Facility, 2017).
# The campaign covered roughly 40,000 compounds. About 1,400 (3.5%) were called active.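 How the source made its calls: active means any of four per-well response measures lying three or more SD from its plate-wide compound average, in either direction; inactive means the rest, inconclusive results apart.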 The entries come from a sample that favours actives as a whole.
# Target: Voltage-dependent calcium channel gamma-2 subunit (Mus musculus) + Glutamate receptor 2 (Rattus norvegicus) (UniProt O88602+P19491)
# Experiment: AMPAR-TARP gamma-2 complex positive or negative modulation – cell-based, membrane potential dye, primary screen (AID 1259245)
# Settings: HEK293 GluA2+stargazin, membrane potential dye (FDSS), glutamate EC50, at 30 µM, hits were called plate by plate, in both directions; compound max-min signal: compound-alone response (agonism); glutamate slope, % of max: measured here: glutamate response slope, % max
# Sequence of Voltage-dependent calcium channel gamma-2 subunit (Mus musculus) + Glutamate receptor 2 (Rattus norvegicus) (O88602 whole entry, looked up): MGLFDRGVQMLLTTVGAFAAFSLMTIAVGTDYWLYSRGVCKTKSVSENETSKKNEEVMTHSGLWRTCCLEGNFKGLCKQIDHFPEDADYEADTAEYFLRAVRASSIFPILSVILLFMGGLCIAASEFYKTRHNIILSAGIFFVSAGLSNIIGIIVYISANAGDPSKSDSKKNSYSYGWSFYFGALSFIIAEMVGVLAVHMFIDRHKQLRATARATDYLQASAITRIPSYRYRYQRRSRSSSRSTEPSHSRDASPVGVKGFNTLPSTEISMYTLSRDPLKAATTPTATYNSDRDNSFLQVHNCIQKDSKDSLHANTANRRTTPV
# Sequence of Voltage-dependent calcium channel gamma-2 subunit (Mus musculus) + Glutamate receptor 2 (Rattus norvegicus) (P19491 whole entry, looked up): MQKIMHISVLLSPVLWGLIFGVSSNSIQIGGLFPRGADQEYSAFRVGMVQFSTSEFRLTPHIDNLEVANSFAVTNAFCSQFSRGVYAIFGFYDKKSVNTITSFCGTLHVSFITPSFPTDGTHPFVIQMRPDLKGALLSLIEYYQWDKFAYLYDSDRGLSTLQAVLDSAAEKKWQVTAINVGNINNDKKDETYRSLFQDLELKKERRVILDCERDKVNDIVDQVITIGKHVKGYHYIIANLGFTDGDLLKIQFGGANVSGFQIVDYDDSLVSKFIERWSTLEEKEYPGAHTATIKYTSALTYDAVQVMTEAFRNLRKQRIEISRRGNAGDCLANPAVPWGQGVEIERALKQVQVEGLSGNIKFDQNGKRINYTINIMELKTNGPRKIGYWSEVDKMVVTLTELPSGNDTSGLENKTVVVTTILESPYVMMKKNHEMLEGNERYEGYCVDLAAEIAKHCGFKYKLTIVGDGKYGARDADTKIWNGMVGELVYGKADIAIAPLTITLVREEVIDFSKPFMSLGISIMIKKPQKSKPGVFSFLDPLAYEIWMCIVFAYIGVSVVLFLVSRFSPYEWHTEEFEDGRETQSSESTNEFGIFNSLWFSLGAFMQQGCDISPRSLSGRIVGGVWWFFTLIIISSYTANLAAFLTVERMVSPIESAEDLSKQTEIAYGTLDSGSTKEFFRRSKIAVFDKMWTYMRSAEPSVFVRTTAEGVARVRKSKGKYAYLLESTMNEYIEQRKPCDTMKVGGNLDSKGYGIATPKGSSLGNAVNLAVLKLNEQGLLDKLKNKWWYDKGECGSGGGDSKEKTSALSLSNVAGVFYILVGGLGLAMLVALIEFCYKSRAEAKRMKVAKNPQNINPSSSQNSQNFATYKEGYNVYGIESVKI
SMILES,compound max-min signal,"glutamate response, % of max","glutamate slope, % of max [%]"
Cc1ccc(-n2ccnc2N2CCN(CC(=O)Nc3ccc4c(c3)OCO4)CC2)cc1,0.0402,18.2% (inactive),39.2
Cc1ccc(F)cc1NC(=O)CSc1ncc(S(=O)(=O)c2ccc(Cl)s2)c(N)n1,0.162,28.9% (inactive),52.4
Cc1nn(C2CCS(=O)(=O)C2)c2nc(-c3ccccc3)cc(C(=O)Nc3ccc(F)cc3F)c12 (stereo not drawn),0.0886,43% (inactive),54.9
COc1ccc(NC(=O)CCc2sc(C)nc2-c2cccs2)cc1OC,0.123,37.8% (inactive),60.9
CCN1CC(c2nc3ccccc3n2Cc2ccc(Cl)c(Cl)c2)CC1=O (stereo not drawn),0.144,41.2% (inactive),66.5
COc1ccc(OC)c(-c2ccc(=O)n(CC(=O)N3CCOCC3)n2)c1,0.0773,62.3% (inactive),97.9
CCOc1ccc(-c2ccc(N3CCN(C(=O)c4ccc5nsnc5c4)CC3)nn2)cc1,0.0304,15.3% (inactive),32.9
CCSc1ccccc1C(=O)NCC(O)(c1ccccc1)C1CC1 (stereo not drawn),0.0554,28.7% (active),57.8
CCOc1ccccc1NC(=O)CSc1cc(N2CCC(C(=O)NC3CC3)CC2)ncn1,0.107,24% (inactive),50.5
O=C(NCC1(c2cccs2)CC1)Nc1c(F)cccc1F,0.107,24.4% (inactive),44
Cn1cccc1C(O)CNC(=O)C1(c2ccccc2)CCOCC1 (stereo not drawn),0.0879,49.3% (inactive),62.9
O=C(NC1CCc2ccccc21)c1nnn(-c2ccc(F)cc2)c1-c1ccncc1 (stereo not drawn),0.0259,18.1% (inactive),25.4
O=C(NCCCn1ccnc1)C(=O)Nc1c2c(nn1-c1ccc(Cl)cc1)CSC2,0.0348,37.9% (inactive),64.4
CCCOc1ccc(N2CCN(C(=O)COc3ccc4ccccc4c3)CC2)nn1,0.0411,42.7% (inactive),61.1
CCOc1ccc(-c2ccc(=O)n(CCCC(=O)Nc3cc(Cl)ccc3OC)n2)cc1,0.0223,14.7% (inactive),28.2
COc1ccc2c(=O)c(Oc3ccc(C(=O)N4CCN(c5ccccn5)CC4)cc3)c(C)oc2c1,0.0327,28.3% (active),56.7
O=c1oc(-c2ccncc2)nc2c(Cl)cccc12,0.253,22.4% (active),51.7
CCOc1ccc(N2CCCn3c2nc2c3c(=O)n(CCN3CCOCC3)c(=O)n2C)cc1,0.074,10% (inactive),27.7

SMILES,compound max-min signal,"glutamate response, % of max","glutamate slope, % of max [%]"
COc1ccc(Cl)cc1NC(=O)NCC#CCN1CCc2ccccc2C1,0.108,30.6% (inactive),53.9
O=C(CCc1ccccc1)NCC1CCN(Cc2ccsc2)CC1,0.0535,10.8% (active),27.6
CCOC(=O)N1CCN(/C=C2\Oc3c(ccc(O)c3C)C2=O)CC1,0.132,21.6% (inactive),32.3
O=C(NC(=S)Nc1ccc(S(=O)(=O)N2CCOCC2)cc1)c1sc2ccccc2c1Cl,0.0349,29.8% (inactive),52.2
O=C(c1ccno1)N1CCN(c2nc3ccc([N+](=O)[O-])cc3s2)CC1,0.188,27.8% (active),50.2
Cc1ccc(S(=O)(=O)N2CCCCC2CCN)cc1 (stereo not drawn),0.0595,35.1% (inactive),57.7
COc1cccc(C(=O)Nc2nnc(-c3ccc(OC)c(OC)c3)o2)c1,0.128,35.2% (inactive),53.9
COc1cc(C)c(C)cc1S(=O)(=O)NCC(O)c1ccc(C(F)(F)F)cc1 (stereo not drawn),0.216,20.5% (active),36
CC(C)NC(=O)Nc1ccc(CN2CCN(C)CC2)cc1,0.107,37% (inactive),57.1
COc1ccc(/C=C2\Oc3c(ccc4c3CN(c3ccc(F)cc3)CO4)C2=O)c(OC)c1OC,0.103,23.7% (inactive),51.7
COc1ccc(OC)c2sc(N(CCN3CCOCC3)C(=O)c3cccs3)nc12,0.221,45.8% (inactive),65.3
CCOC(=O)c1csc(NC(=O)c2cc(C)no2)n1,0.211,21.3% (active),37.1
c1nc(N2CCN(Cc3ccc4c(c3)OCO4)CC2)c2c3c(sc2n1)CCCC3,0.0914,49% (inactive),68.7
COc1ccc(S(=O)(=O)Nc2ccc(N3CCCCS3(=O)=O)cc2)cc1F,0.0701,25.7% (inactive),44.9
Cc1cc([N+](=O)[O-])ccc1NC(=O)C(=O)NCc1ccncc1,0.158,47.7% (inactive),65.6
CN(C)C(=O)N1CCN(S(=O)(=O)c2ccc(F)cc2)CC1,0.11,30.6% (inactive),58.2
COc1ccccc1NC(=O)Cn1cc(-c2nnc(-c3ccco3)o2)c2ccccc21,0.137,42.8% (inactive),63.9
Cn1cc(C(=O)NCc2c(F)cccc2F)nn1,0.0862,93.4% (active),99.8
